# Reference: PubChem BioAssay
# Calls of active or inactive are those of the source. Unless noted, the rule behind the calls is not given here.
# Key:
# [1] = A549 cell viability effects, profiling panel, calcein-AM fluorescence, 48 h, basal (AID 1162); settings: higher = more signal; note: test concentration not given here
# [2] = adipocyte viability effects, profiling panel, cell-based, 3T3-L1 adipocytes, calcein-AM fluorescence, 48 h, basal (AID 1163); settings: 3T3-L1 adipocytes viability, higher = more signal; note: test concentration not given here
# [3] = HepG2 cell viability effects, profiling panel, calcein-AM fluorescence, 48 h, basal (AID 1164); settings: higher = more signal; note: test concentration not given here
# [4] = MM1S cell viability effects, profiling panel, calcein-AM fluorescence, 48 h, basal (AID 1165); settings: higher = more signal;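 note: viability of MM1S multiple myeloma cells under basal unstimulated conditions; test concentration not given here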
# [5] = basal RPMI8226 viability, no added stimulus, profiling panel, cell-based, calcein-AM fluorescence, 48 h, PK04 Diversity Set (AID 1166); settings: RPMI8226 myeloma viability, higher = more signal;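 note: cells grown under basal conditions without added stimulus; test concentration not given here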
# [6] = basal HepG2 mitochondrial membrane potential changes, profiling panel, cell-based, JC-1 fluorescence, 24 h, 100 nL compound (AID 1167); settings: higher = more signal; note: test concentration not given here
# [7] = basal 3T3-L1 adipocyte mitochondrial potential changes, profiling panel, cell-based, JC-1 fluorescence, 3T3-L1 adipocytes, 24 h, 100 nL compound (AID 1168); settings: JC-1 mitochondrial fluorescence, higher = more signal, called active from +8 up or from −8 down; note: test concentration not given here
# [8] = basal RPMI8226 mitochondrial membrane potential changes, profiling panel, cell-based, JC-1 fluorescence, 24 h, 100 nL compound (AID 1169); settings: RPMI8226 myeloma, JC-1 mitochondrial potential fluorescence, higher = more signal; note: test concentration not given here
# [9] = basal MM1S mitochondrial membrane potential changes, profiling panel, cell-based, JC-1 fluorescence, 24 h, 100 nL compound (AID 1170); settings: higher = more signal; note: test concentration not given here
# [10] = A549 lung cancer cell viability effects, profiling panel, resazurin fluorescence, 24 h, PK04 Diversity Set (AID 1171); settings: higher = more signal, called active from +8 up or from −8 down; note: test concentration not given here
# [11] = HepG2 liver cancer cell viability effects, profiling panel, resazurin fluorescence, 24 h, PK04 Diversity Set (AID 1172); settings: higher = more signal; note: test concentration not given here
# [12] = basal S. cerevisiae growth modulation, no modifier, primary screen, OD600, strain BY4716, 24 h, basal condition (AID 1173); settings: OD600, 24 h, higher = more signal, called active from +8 up or from −8 down
# [13] = MM1S myeloma cell viability, profiling panel, resazurin fluorescence, basal, 24 h, PK04 Diversity Set (AID 1174); settings: higher = more signal, called active from +8 up or from −8 down;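 note: MM1S multiple myeloma cell line; test concentration not given here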
# [14] = target: Dihydroorotate dehydrogenase (quinone), mitochondrial (Plasmodium falciparum (isolate 3D7)) (UniProt Q08210); assay: PfDHODH enzyme inhibitors, primary screen, biochemical, C-terminal His tag, absorbance 600 nm (AID 1175); settings: DCIP absorbance 600 nm, higher = more signal, called active from +8 up or from −8 down;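 note: recombinant parasite enzyme with a five histidine tag at its C terminus; test concentration not given here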
# Chain of Dihydroorotate dehydrogenase (quinone), mitochondrial (Plasmodium falciparum (isolate 3D7)) (Q08210 whole entry, looked up): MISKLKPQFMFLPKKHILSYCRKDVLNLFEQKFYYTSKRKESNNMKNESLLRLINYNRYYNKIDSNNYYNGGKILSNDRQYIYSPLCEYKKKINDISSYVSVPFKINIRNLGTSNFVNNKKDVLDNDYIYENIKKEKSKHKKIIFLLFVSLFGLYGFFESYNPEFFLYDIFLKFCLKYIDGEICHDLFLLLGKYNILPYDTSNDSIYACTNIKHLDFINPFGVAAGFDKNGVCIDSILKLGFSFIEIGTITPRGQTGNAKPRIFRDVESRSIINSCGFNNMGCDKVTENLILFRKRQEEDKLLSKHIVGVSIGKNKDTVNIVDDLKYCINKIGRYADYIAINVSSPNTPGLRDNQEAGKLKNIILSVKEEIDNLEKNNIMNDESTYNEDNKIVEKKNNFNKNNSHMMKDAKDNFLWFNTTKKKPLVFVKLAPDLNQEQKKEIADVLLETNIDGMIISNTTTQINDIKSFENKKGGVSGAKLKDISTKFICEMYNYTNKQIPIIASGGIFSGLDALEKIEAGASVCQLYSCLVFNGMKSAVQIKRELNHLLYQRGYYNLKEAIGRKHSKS
# [15] = P. aeruginosa biofilm formation inhibitors, primary screen, strain PAO1, LB-PBS medium, absorbance 600 nm (AID 1176); note: test concentration not given here; settings: P. aeruginosa PAO1 growth/biofilm, A600, 12 h; higher = more signal
# [16] = S. cerevisiae RM11-1a growth modifiers, primary screen, strain RM11-1a, OD600, basal, 24 h (AID 1177); settings: OD600, 24 h, higher = more signal, called active from +8 up or from −8 down;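 note: cultures grown under basal conditions with no added stressor; test concentration not given here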
# [17] = E. coli acrAB mutant growth effects, primary screen, E. coli filamentation inducers, strain DRC39, OD650, 24 h (AID 1178); settings: higher = more signal, called active from +8 up or from −8 down;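 note: growth measured as culture turbidity by optical density at 650 nm; test concentration not given here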
# [18] = E. coli acrAB mutant growth effects, primary screen, E. coli filamentation inducers, strain DRC39, OD650, 48 h (AID 1179);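 note: screen aims at cell division blockers that make cells filament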; settings: E. coli DRC39 delta-acrAB growth, higher = more signal, called active from +8 up or from −8 down
# [19] = RPMI8226 myeloma cell viability, profiling panel, resazurin fluorescence, basal, 24 h, PK04 Diversity Set (AID 1180); settings: higher = more signal;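 note: RPMI8826 multiple myeloma cell line at 5000 cells per well; test concentration not given here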
# [20] = target: E3 ubiquitin-protein ligase XIAP (Homo sapiens) (UniProt P98170); assay: XIAP binders, primary screen, biophysical, small-molecule microarray, fluorescence 635 nm (AID 1181); settings: small-molecule microarray binding, higher = more signal;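 note: score merges 667 nm emission and signal to noise over triplicate slides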
# Chain of E3 ubiquitin-protein ligase XIAP (Homo sapiens) (P98170 whole entry, looked up): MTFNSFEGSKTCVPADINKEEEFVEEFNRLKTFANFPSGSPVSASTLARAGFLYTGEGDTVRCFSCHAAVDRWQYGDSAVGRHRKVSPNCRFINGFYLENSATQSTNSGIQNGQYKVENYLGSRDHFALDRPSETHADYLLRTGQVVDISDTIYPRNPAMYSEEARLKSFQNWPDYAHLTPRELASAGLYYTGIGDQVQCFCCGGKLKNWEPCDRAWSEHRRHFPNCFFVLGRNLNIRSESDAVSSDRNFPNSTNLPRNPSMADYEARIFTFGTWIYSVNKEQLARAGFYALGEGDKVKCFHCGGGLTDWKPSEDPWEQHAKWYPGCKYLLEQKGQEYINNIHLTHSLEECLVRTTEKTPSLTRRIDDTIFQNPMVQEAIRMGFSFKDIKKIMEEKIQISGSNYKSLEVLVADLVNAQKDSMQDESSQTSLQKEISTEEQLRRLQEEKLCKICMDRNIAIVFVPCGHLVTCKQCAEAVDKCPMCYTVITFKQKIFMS
SMILES,z-score [1],z-score [2],z-score [3],z-score [4],z-score [5],z-score [6],z-score [7],z-score [8],z-score [9],z-score [10],z-score [11],z-score [12],z-score [13],composite z-score [14],z-score [15],z-score [16],z-score [17],z-score [18],z-score [19],composite z-score [20]
CC(C)C(=C=CC[C@H](O)c1ccc(OCCO)cc1)C[C@H](O)c1ccccn1,1.84,-0.245,1.34,-1.86,-0.121,0.421,-0.0235 (inactive),-0.479,-0.5,1.15 (inactive),0.748,-1.7 (inactive),0.143 (inactive),-0.575 (inactive),0.379 (inactive),0.673 (inactive),1.37 (inactive),0.879 (inactive),0.986,0.244
CC(=O)c1ccc(C(O)C2C=CC3C(=O)N(c4ccccc4)C(=O)C3N2Nc2ccc(C#N)cc2)cc1 (stereo not given),-0.53,-0.292,-0.477,-0.262,-0.821,-1.19,-1.06 (inactive),-0.257,-0.0349,-0.178 (inactive),-1.04,-2.04 (inactive),-0.848 (inactive),-0.946 (inactive),0.695 (inactive),-0.826 (inactive),-0.821 (inactive),-0.433 (inactive),-1.84,-0.396
C=CCC(OC(C)=O)[C@@H]1[C@@H](N(Cc2cccc3ccccc23)C(=O)Cc2ccc(OC)cc2)c2cc(OCCCO)ccc2N1C(=O)c1ccc2ccccc2n1 (stereo not given in full),-0.639,1.69,0.493,-1.27,-0.192,1.64,-0.0994 (inactive),0.106,0.306,0.679 (inactive),0.602,0.0243 (inactive),-0.415 (inactive),-0.175 (inactive),-0.145 (inactive),-0.212 (inactive),0.884 (inactive),0.284 (inactive),0.0309,0.343
COc1cccc(/C=C/C=O)c1,0.482,-0.132,0.844,-1.38,-0.803,1.04,0.532 (inactive),-0.109,-0.253,0.336 (inactive),0.445,-6.49 (inactive),-0.687 (inactive),-0.0136 (inactive),-0.131 (inactive),0.0721 (inactive),0.635 (inactive),0.403 (inactive),0.884,-0.0224
COCCOC(=O)N1C(=O)[C@@]2(c3cc(C#Cc4ccc(OC)cc4)ccc31)[C@H](C(=O)Nc1nc3ccccc3s1)[C@H]1C(=O)O[C@H](c3ccccc3)[C@H](c3ccccc3)N1[C@@H]2c1ccc(O)cc1,0.373,1.31,-0.375,-1.18,-1,-2.78,1.1 (inactive),-0.544,-0.766,0.0344 (inactive),-0.154,-0.43 (inactive),0.529 (inactive),1.17 (inactive),0.609 (inactive),0.735 (inactive),0.275 (inactive),-0.591 (inactive),0.85,0.012
Cc1ccc(S[C@]2(C(=O)O)CC(=O)N(Cc3ccccc3Cl)[C@@H]2c2ccc(CO)cc2I)cc1,-0.794,-0.551,-0.828,-2.94,-2.92,-0.508,-1.14 (inactive),-0.615,-0.589,0.459 (inactive),0.457,-3.19 (inactive),-3.07 (inactive),0.297 (inactive),1.15 (inactive),-0.78 (inactive),0.0071 (inactive),-0.26 (inactive),-2.19,-0.0388
[N-]=[N+]=NCc1ccccc1C[C@]1(C(N)=O)N=C(c2ccc(OCCCO)cc2)O[C@H]1c1ccccc1,-0.277,-0.0112,-0.284,-2.25,-1.04,-0.417,0.587 (inactive),-0.715,-0.464,0.004 (inactive),1,-0.198 (inactive),-0.726 (inactive),0.921 (inactive),-0.786 (inactive),1.4 (inactive),0.146 (inactive),0.98 (inactive),-0.581,0.1
CN(C)CCCNC(=O)[C@@H]1c2ccccc2C(=O)N(Cc2ccccc2Cl)[C@H]1c1ccc(CO)cc1,0.904,0.841,0.112,-0.147,-0.872,1.5,0.517 (inactive),0.114,0.599,0.508 (inactive),0.248,-0.433 (inactive),0.608 (inactive),0.411 (inactive),0.0561 (inactive),-0.39 (inactive),0.206 (inactive),-0.2 (inactive),0.179,-0.02
Cc1ccc(S[C@]2(C(=O)NCC(F)(F)F)CC(=O)N(Cc3ccccc3C(F)(F)F)[C@@H]2c2ccc(CO)cc2I)cc1,1.45,-0.438,0.707,-1.56,-1.71,0.16,0.0898 (inactive),-0.597,-2.22,0.328 (inactive),0.719,-3.66 (inactive),-2.62 (inactive),0.196 (inactive),-0.0623 (inactive),-1.21 (inactive),0.506 (inactive),1.21 (inactive),-1.15,0.531
